Where a name gives a salt, the structure may show the parent alone. ± gives the standard deviation or the standard deviation of the averaged measurements.
What was measured:
Conditions in all cases: 25 µM; exposure: 24-48 hpf
[1] = system: Danio rerio Tg(wt1b:EGFP) embryo, pronephros; assay: glomerular separation, fold change vs DMSO control; higher = glomeruli further apart (abnormal)
How it was run: (§1)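 Distances and angles describing the pronephros were computed by a Fiji macro from 16 reference points set manually on maximum projections of dorsal images. These images came from dechorionated Tg(wt1b:EGFP) zebrafish embryos held in agarose-filled 96-well plates after exposure to 25 μM compound in 0.5% DMSO, in HEPES-buffered E3 with 0.003% PTU, from 24 to 48 hpf at 28.5°C. Any value more than 2 SD from the feature mean was excluded. Features are stated as fold change relative to the mean of same-day DMSO-treated embryos.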

[2] = system: Danio rerio Tg(wt1b:EGFP) embryo, pronephros; assay: glomerular width (mean of left and right), fold change vs DMSO control; higher = wider glomerulus
How it was run: as §1

[3] = system: Danio rerio Tg(wt1b:EGFP) embryo, pronephros; assay: fraction of imaged embryos annotated as normal kidney; higher = less nephrotoxic; extreme values may be limits of the assay
How it was run: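 Embryos of the Tg(wt1b:EGFP) zebrafish line were dechorionated and held in 12-well plates with 25 μM compound in 0.5% DMSO and 5 mM HEPES-buffered E3 containing 0.003% PTU, from 24 to 48 hpf at 28.5°C. Larvae were then anaesthetised with tricaine, set dorsal side up in agarose-filled 96-well plates, and their pronephroi imaged by widefield fluorescence at 470 nm over 10 z-slices. Each value is the fraction of embryos per treatment placed in the normal-kidney category after manual annotation of maximum projections.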

[4] = system: Danio rerio Tg(wt1b:EGFP) embryo, pronephros; assay: pronephric angle neck segment to proximal convoluted tubule (mean of left and right), fold change vs DMSO control; higher = larger pronephric angle
How it was run: as §1

## CCc1cccc2c3c([nH]c12)C(CC)(CC(=O)O)OCC3 (configuration not stated) [Etodolac]
[1]
  glomerular separation: 1.66 ± 0.82
[2]
  glomerular width: 0.954 ± 0.025
[3]
  fraction of imaged embryos annotated as normal kidney: 0.636
[4]
  pronephric angle neck segment: 1.13 ± 0.055

## O=C1CCc2cc(OCCCCc3nnnn3C3CCCCC3)ccc2N1 [Cilostazol]
[1]
  glomerular separation: 1.05 ± 0.38
[2]
  glomerular width: 1 ± 0.023
[3]
  fraction of imaged embryos annotated as normal kidney: 0.75
[4]
  pronephric angle neck segment: 0.994 ± 0.05

## C=CC(N)CCC(=O)O (configuration not stated) [Vigabatrin hydrochloride]
[1]
  glomerular separation: 0.956 ± 0.33
[2]
  glomerular width: 1.129 ± 0.0097
[3]
  fraction of imaged embryos annotated as normal kidney: 0.917
[4]
  pronephric angle neck segment: 1.05 ± 0.029

## CCCOc1cc(N)ccc1C(=O)OCCN(CC)CC [Propoxycaine hydrochloride]
[1]
  glomerular separation: 0.859 ± 0.24
[2]
  glomerular width: 0.982 ± 0.023
[3]
  fraction of imaged embryos annotated as normal kidney: 0.917
[4]
  pronephric angle neck segment: 1.01 ± 0.023

## C[C@@H]1[C@H](O)[C@@H](C)/C=C/C=C/C=C/C=C/C=C/C=C/C=C/[C@H](O[C@@H]2O[C@H](C)[C@@H](O)[C@H](N)[C@@H]2O)C[C@@H]2O[C@](O)(C[C@@H](O)C[C@@H](O)[C@H](O)CC[C@@H](O)C[C@@H](O)CC(=O)O[C@H]1C)C[C@H](O)[C@H]2C(=O)O [Amphotericin B]
[1]
  glomerular separation: 3.69 ± 2.9
[2]
  glomerular width: 0.907 ± 0.13
[3]
  fraction of imaged embryos annotated as normal kidney: 0
[4]
  pronephric angle neck segment: 1.59 ± 0.016

## Nc1nc2c(ncn2COC(CO)CO)c(=O)[nH]1 [Ganciclovir]
[1]
  glomerular separation: 0.62 ± 0.26
[2]
  glomerular width: 1.009 ± 0.0021
[3]
  fraction of imaged embryos annotated as normal kidney: 0.917
[4]
  pronephric angle neck segment: 0.998 ± 0.018

## COCC(=O)Nc1c(I)c(C(=O)NCC(O)CO)c(I)c(C(=O)N(C)CC(O)CO)c1I (configuration not stated) [Iopromide]
[1]
  glomerular separation: 0.857 ± 0.4
[2]
  glomerular width: 1.02 ± 0.041
[3]
  fraction of imaged embryos annotated as normal kidney: 0.917
[4]
  pronephric angle neck segment: 0.97 ± 0.023

## O=C1c2cccc3c2[C@H](CCC3)CN1[C@@H]1CN2CCC1CC2 [Palonosetron hydrochloride]
[1]
  glomerular separation: 1.08 ± 0.37
[2]
  glomerular width: 0.975 ± 0.023
[3]
  fraction of imaged embryos annotated as normal kidney: 0.667
[4]
  pronephric angle neck segment: 1 ± 0.038

## Cc1cc(C(C)(C)C)cc(C)c1CC1=NCCN1 [Xylometazoline hydrochloride]
[1]
  glomerular separation: 1.11 ± 0.42
[2]
  glomerular width: 0.948 ± 0.05
[3]
  fraction of imaged embryos annotated as normal kidney: 1
[4]
  pronephric angle neck segment: 1 ± 0.012

## COc1ccc(NS(=O)(=O)c2ccc(N)cc2)nn1 [Sulfamethoxypyridazine]
[1]
  glomerular separation: 0.681 ± 0.15
[2]
  glomerular width: 1.03 ± 0.1
[3]
  fraction of imaged embryos annotated as normal kidney: 1
[4]
  pronephric angle neck segment: 1.006 ± 0.0011

## NCc1ccc(S(N)(=O)=O)cc1 [Mafenide hydrochloride]
[1]
  glomerular separation: 0.887 ± 0.27
[2]
  glomerular width: 1.09 ± 0.019
[3]
  fraction of imaged embryos annotated as normal kidney: 0.833
[4]
  pronephric angle neck segment: 0.9512 ± 0.0031

## CCCCCCCN(CC)CCCC(O)c1ccc(NS(C)(=O)=O)cc1 (configuration not stated) [Ibutilide fumarate]
[1]
  glomerular separation: 0.897 ± 0.24
[2]
  glomerular width: 1.0672 ± 0.00094
[3]
  fraction of imaged embryos annotated as normal kidney: 1
[4]
  pronephric angle neck segment: 0.961 ± 0.086

## O=c1[nH]c(=O)n([C@H]2C[C@H](O)[C@@H](CO)O2)cc1F [Floxuridine]
[1]
  glomerular separation: 0.88 ± 0.33
[2]
  glomerular width: 0.972 ± 0.015
[3]
  fraction of imaged embryos annotated as normal kidney: 0.5
[4]
  pronephric angle neck segment: 1.05 ± 0.016

## CCCCCN(C)CCC(O)(P(=O)(O)O)P(=O)(O)O [Ibandronate sodium]
[1]
  glomerular separation: 0.837 ± 0.21
[2]
  glomerular width: 1.06 ± 0.025
[3]
  fraction of imaged embryos annotated as normal kidney: 0.833
[4]
  pronephric angle neck segment: 0.981 ± 0.048

## CC(=O)O[C@]1(C(C)=O)CC[C@H]2[C@@H]3C=C(Cl)C4=CC(=O)[C@@H]5C[C@@H]5[C@]4(C)[C@H]3CC[C@@]21C [Cyproterone acetate]
[1]
  glomerular separation: 1.2 ± 0.46
[2]
  glomerular width: 0.931 ± 0.028
[3]
  fraction of imaged embryos annotated as normal kidney: 0.917
[4]
  pronephric angle neck segment: 0.977 ± 0.017

## CCCCNc1ccc(C(=O)OCCN(C)C)cc1
[1]
  glomerular separation: 1.01 ± 0.33
[2]
  glomerular width: 0.959 ± 0.096
[3]
  fraction of imaged embryos annotated as normal kidney: 0.833
[4]
  pronephric angle neck segment: 1.057 ± 0.0014

## C[C@]12CC[C@@H]3c4ccc(O)cc4C[C@@H](CCCCCCCCC[S+]([O-])CCCC(F)(F)C(F)(F)F)[C@H]3[C@@H]1CC[C@@H]2O (some centres not stated) [Fulvestrant]
[1]
  glomerular separation: 1.22 ± 0.45
[2]
  glomerular width: 0.963 ± 0.037
[3]
  fraction of imaged embryos annotated as normal kidney: 0.833
[4]
  pronephric angle neck segment: 0.874 ± 0.065

## CCN(CC)CCNC(=O)c1cc(Cl)c(N)cc1OC [Metoclopramide monohydrochloride]
[1]
  glomerular separation: 0.868 ± 0.25
[2]
  glomerular width: 0.962 ± 0.015
[3]
  fraction of imaged embryos annotated as normal kidney: 0.833
[4]
  pronephric angle neck segment: 0.944 ± 0.032

## CN1CC2c3ccccc3Oc3ccc(Cl)cc3C2C1 (configuration not stated) [Asenapine maleate]
[1]
  glomerular separation: 0.806 ± 0.35
[2]
  glomerular width: 0.991 ± 0.088
[3]
  fraction of imaged embryos annotated as normal kidney: 0.583
[4]
  pronephric angle neck segment: 0.7772 ± 0.0031

## C[C@H]1O[C@@H](O[C@H]2[C@@H](O)C[C@H](O[C@H]3[C@@H](O)C[C@H](O[C@H]4CC[C@@]5(C)[C@H](CC[C@@H]6[C@@H]5C[C@@H](O)[C@]5(C)[C@@H](C7=CC(=O)OC7)CC[C@]65O)C4)O[C@@H]3C)O[C@@H]2C)C[C@H](O)[C@@H]1O [Digoxin]
[1]
  glomerular separation: 1.43 ± 0.52
[2]
  glomerular width: 1.08 ± 0.023
[3]
  fraction of imaged embryos annotated as normal kidney: 0.75
[4]
  pronephric angle neck segment: 0.9342 ± 0.0075

## Cc1ccc(-c2ncc(Cl)cc2-c2ccc(S(C)(=O)=O)cc2)cn1 [Etoricoxib]
[1]
  glomerular separation: 0.967 ± 0.19
[2]
  glomerular width: 1.023 ± 0.0032
[3]
  fraction of imaged embryos annotated as normal kidney: 0.833
[4]
  pronephric angle neck segment: 1.04 ± 0.042

## COc1ccc(CN2CCN(C(c3ccc(F)cc3)c3ccc(F)cc3)CC2)c(OC)c1OC [Lomerizine hydrochloride]
[1]
  glomerular separation: 0.888 ± 0.33
[2]
  glomerular width: 0.9746 ± 0.0083
[3]
  fraction of imaged embryos annotated as normal kidney: 0.583
[4]
  pronephric angle neck segment: 0.99 ± 0.019

## CC(C)c1c(C(=O)Nc2ccccc2)c(-c2ccccc2)c(-c2ccc(F)cc2)n1CC[C@@H](O)C[C@@H](O)CC(=O)O [Atorvastatin]
[1]
  glomerular separation: 3.42 ± 1.4
[2]
  glomerular width: 0.691 ± 0.032
[3]
  fraction of imaged embryos annotated as normal kidney: 0
[4]
  pronephric angle neck segment: 1.65 ± 0.047

## O=C(CCCCCCC(=O)Nc1ccccc1)NO [Vorinostat]
[1]
  glomerular separation: 1.25 ± 0.51
[2]
  glomerular width: 0.947 ± 0.056
[3]
  fraction of imaged embryos annotated as normal kidney: 0.667
[4]
  pronephric angle neck segment: 1 ± 0.053

## Fc1ccc([C@@H]2CCNC[C@H]2COc2ccc3c(c2)OCO3)cc1 [Paroxetine Hydrochloride]
[1]
  glomerular separation: 0.594 ± 0.17
[2]
  glomerular width: 1.03 ± 0.042
[3]
  fraction of imaged embryos annotated as normal kidney: 1
[4]
  pronephric angle neck segment: 0.9885 ± 0.0011

## O=c1cc(-c2ccc(O)c(O)c2)oc2cc(O)cc(O)c12 [Luteolin]
[1]
  glomerular separation: 0.869 ± 0.36
[2]
  glomerular width: 0.9662 ± 0.004
[3]
  fraction of imaged embryos annotated as normal kidney: 0.917
[4]
  pronephric angle neck segment: 0.999 ± 0.006

## N=C(N)NS(=O)(=O)c1ccc(N)cc1 [Sulfaguanidine]
[1]
  glomerular separation: 1.04 ± 0.35
[2]
  glomerular width: 0.979 ± 0.034
[3]
  fraction of imaged embryos annotated as normal kidney: 0.833
[4]
  pronephric angle neck segment: 1.02 ± 0.036

## O=C(OCCOCCO)c1ccccc1Nc1cccc(C(F)(F)F)c1 [Etofenamate]
[1]
  glomerular separation: 3.04 ± 0.95
[2]
  glomerular width: 0.684 ± 0.026
[3]
  fraction of imaged embryos annotated as normal kidney: 0
[4]
  pronephric angle neck segment: 1.75 ± 0.018

Source: the supplement of paper PMC7366291
